# Assay outcomes: PubChem, National Center for Advancing Translational Sciences (NCATS)
# Pf growth 96h = inhibits malaria parasite growth, 96 h; P. falciparum luciferase reporter growth, 96 h; Potency, µM (doses to about 28.7 µM), without a hit: top-dose activity change, negative = inhibition, actives largely listed as inhibitors; hit rate 6.9% among 320,000; AID 504834; further: potency means the concentration at half of the fitted maximal effect; on the % scale 0 is the no-effect control and ±100 the full control effect
#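 Erythrocytes infected with luciferase-expressing P. falciparum were dispensed at 2% hematocrit and 0.05% parasitemia (final), then incubated with compounds 96 hours at 37 C in 5% CO2. Luminescence after detection reagent addition reported growth.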
# Cycloheximide cs = counter-screen hit for Shiga toxin inhibitors, cycloheximide | cell reporter, cycloheximide protein synthesis inhibition counterscreen | max response, % | hit rate 12% among 300,000 | AID 2314; in the data active means max response mostly above about 13%, no sharp cut-off; inactive means mostly below about 14%; further: read at 38.3 µM for the half of the compounds with a filed dose; 0% is about no effect
# Shiga inhibitor = blocks Shiga toxin action in Vero cells; inhibition, % at 38.7 µM; Vero cells, Shiga toxin protein synthesis inhibition reporter; hit rate 9.2% among 290,000; in the data active means inhibition mostly above about 28%, no sharp cut-off; inactive means mostly below about 43%; further: 0% is about no effect
# Pf growth 48h = P. falciparum growth inhibition at 48 hours (one generation); hit rate 5.9% among 310,000; P. falciparum luciferase growth in erythrocytes, 48 h; AID 504832; Potency, µM (titrated, usually from 28.7 µM), for inactives: at the top dose activity change, negative = inhibition, most hits filed as inhibitors; further: potency means the concentration at half of the fitted maximal effect; on the % scale 0 is the no-effect control and ±100 the full control effect
#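 First compound was added to culture medium, then infected red cells at 0.1% parasitemia and 2% hematocrit (final). After incubation at 37 C under 5% CO2, luciferase detection reagent was dispensed and light output recorded.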
# SARS PLpro yeast-1 = SARS-CoV PLP inhibition in yeast. S. cerevisiae expressing SARS-CoV PLpro, growth rescue. Potency, µM (top dose mostly 32.9 µM), without a hit: top-dose activity, positive = growth rescue, most hits filed as activators. hit rate 0.19% among 330,000. AID 485353; calls by dose curve; further: potency means the concentration at half of the fitted maximal effect; 0% is about no effect; nearly all actives have a fitted effect of over 55% in size
# AMA1 RON2 block = AMA1-RON2 (P. falciparum) interaction inhibition | AlphaScreen AMA1-biotinylated RON2 peptide binding | Potency, µM (highest dose often 58.2 µM), for the others: at the top dose activity change, negative = inhibition, usual class: inhibitors | hit rate 0.2% among 360,000 | AID 720542;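 further: potency means the concentration at half of the fitted maximal effect; 0% = vehicle wells and -100% = peptide control; nearly all actives have a fitted effect of over 45% in size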
#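 AMA1 (3D7) with his tag at 25 nM final met compounds first, then biotinylated RON2 peptide at 25 nM; detection used donor plus acceptor beads, 10 µg/mL apiece, read by AlphaScreen after 30 min at room temperature.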
# SARS PLpro yeast-2 = Rescues yeast growth by inhibiting SARS-CoV PLpro; shares compounds with SARS PLpro yeast-1; yeast expressing SARS-CoV PLpro, growth phenotype rescue; calls only; hit rate 19% among 1,000; call rule not given here
# The depositor's hits bear a star; i = inactive; ? = inconclusive; nt = not tested or not shown; + = active, no number; [ ] = remark or other dose. Rows were chosen to be rich in hits. Some 19% of all compounds tested hit in one or more screens of this group. Unless noted, the call rests on the fitted dose curve; in most records, active means well fitted curve in the direction sought with a large enough effect; inconclusive means small, poorly fitted or top-dose-only effect, or another doubt; inactive means no such curve, though single readings can be large; an effect the other way counts as inactive or inconclusive.
SMILES,Pf growth 96h,Cycloheximide cs,Shiga inhibitor,Pf growth 48h,SARS PLpro yeast-1,AMA1 RON2 block,SARS PLpro yeast-2
CC1=C(C(=O)c2ccccc2)C(c2ccc(N3CCOCC3)cc2)NC(=O)N1 (stereo not drawn),?,1.5,-6.9,-28.5%,1.2%,8.1%,nt
NS(=O)(=O)c1cccc(NC(=O)COC(=O)CC2CC3CCC2C3)c1 (stereo not drawn),26.3%,16.4,22.6,20.2%,-3.6%,16.4%,nt
NCC/C=C1/c2ccccc2CSc2ccccc21,?,-7.4,-8.0,?,-11.5%,8.8%,nt
O=C(c1ccc(F)cc1)N1CCCC(c2nc(-c3ccncc3)no2)C1 (stereo not drawn),21.3%,nt,nt,4.9%,-0.4%,1.1%,nt
CCOC(=O)C1=C2SCC(=O)N2C(N)=C(C#N)C1,13.4%,-0.8,-15.2,15.6%,?,16.0%,i
CC(C)Oc1ccc(/C=N/NC(N)=S)cc1,-15.9%,60.9*,66.5*,84.8%,?,38.8%,+
COc1cccc(C2/C(=C(\O)c3ccc4c(c3)OCCO4)C(=O)C(=O)N2Cc2cccnc2)c1 (stereo not drawn),2.5%,8.6,3.6,4.1%,?,0.7%,i
Cc1c(N/N=C(\C#N)C(=O)c2ccccc2)c(=O)n(-c2ccccc2)n1C,?,-1.3,-2.9,1.65µM*,?,-9.7%,i
COc1cc(OC)cc(C2=Cc3ccc(OC)cc3C(CC(C)=O)N2c2ccc(C#CCCO)cc2)c1 (stereo not drawn),nt,nt,nt,nt,nt,-2.8%,nt
CC(OC(=O)Cc1c[nH]c2ccccc12)C(=O)Nc1ccc(S(N)(=O)=O)cc1 (stereo not drawn),21.8%,nt,nt,2.5%,0.8%,-4.0%,nt
COc1ccc(-c2cn(CCC(=O)O)c(-c3ccc(Cl)nc3)n2)cc1,53.3%,nt,nt,15.4%,?,11.0%,i
CC1CCCC1/C(=N/O)c1ccccc1 (stereo not drawn),45.7%,-2.5,-8.3,21.4%,2.3%,-4.1%,nt
CCOc1nc(-c2ccc(OC)cc2)ccc1-c1noc(-c2ccncc2)n1,?,-3.2,-2.3,?,-10.4%,-3.0%,nt
CC(C)N1C/C(=C/c2ccsc2)C(=O)/C(=C/c2ccsc2)C1,?,15.5*,-7.2,?,22.4µM*,-24.2%,i
N#CCC(=O)Nc1ccc(C(=O)OCC(=O)N2CCCC2=O)cc1,67.5%,nt,nt,46.9%,3.2%,14.9%,nt
CCc1nc2ccc(C(=O)NCc3ccc(OC)cc3)cn2c1N(C)CCC(C)C,nt,nt,nt,nt,nt,-0.1%,nt
Cc1nnc(NC(=O)C2CCCO2)s1 (stereo not drawn),nt,3.8,6.3,25.7%,12.2%,16.2%,nt
O=C(O)[C@H](Cc1ccccc1)NC(=O)N1CCN(c2cccc(C(F)(F)F)c2)CC1,4.2%,3.6,-4.7,-3.1%,2.1%,10.3%,nt
C=CCOc1ccccc1CNCCc1ccc(S(N)(=O)=O)cc1,37.6%,-6.6,-4.8,2.0%,3.5%,1.4%,nt
Cc1ccccc1C(=O)/C(C#N)=N/Nc1c(C)n(C)n(-c2ccccc2)c1=O,12.4%,-2.7,-7.0,1.65µM*,20µM*,-2.0%,i
O=C(COC(=O)c1ccccn1)NC1CCCCC1,75.1%,0.7,0.2,42.9%,4.4%,28.5%,nt
Cc1sc(NC(=O)c2ccccc2)c(C(=O)NC(C)C)c1C,-28.1%,-2.1,-5.3,nt,?,7.0%,i
CC(C)N1CCSC1=S,nt,nt,nt,nt,nt,-16.7%,nt
C/C=C/c1cnc2c(c1)C(=O)N([C@H](C)CO)C[C@H](C)[C@@H](CN(C)C(=O)CN1CCOCC1)O2,nt,nt,nt,nt,nt,7.8%,nt
COc1ccc(/C=N/NC(=O)CN(CCc2ccccc2)S(=O)(=O)c2ccc(NC(C)=O)cc2)cc1OC,9.28µM*,-3.4,-5.9,?,3.55µM*,21.8%,i
Nc1ccc2oc(-c3ccccc3Cl)nc2c1,31.8%,20.6*,36.1*,82.7%,14.1µM*,-14.9%,i
Cn1c2ccccc2n2c(=O)c(=O)n(CC(=O)c3ccc(Cl)cc3)nc12,21.3%,-5.4,0.0,-5.4%,11.2µM*,6.9%,i
